Hit rate of the full screen: of about 310,000 compounds, about 17,000 (5.5%) were called active. A call without a number means that no potency is given here. Not shown: some 11% with an inconclusive outcome. The sample holds actives, similar compounds and a random draw of the others, so the mix is not that of the screen. The call rests on the fitted dose curve; in most records, active means well fitted inhibition curve with a large enough effect; inconclusive means small, poorly fitted or top-dose-only effect, or effect the other way; inactive means no such curve, though single readings can be large or run the other way.
Potency means the concentration at half of the fitted maximal effect.

Sequence of Nuclear receptor ROR-gamma (Mus musculus) (P51450 whole entry, looked up, the tested form may be a part): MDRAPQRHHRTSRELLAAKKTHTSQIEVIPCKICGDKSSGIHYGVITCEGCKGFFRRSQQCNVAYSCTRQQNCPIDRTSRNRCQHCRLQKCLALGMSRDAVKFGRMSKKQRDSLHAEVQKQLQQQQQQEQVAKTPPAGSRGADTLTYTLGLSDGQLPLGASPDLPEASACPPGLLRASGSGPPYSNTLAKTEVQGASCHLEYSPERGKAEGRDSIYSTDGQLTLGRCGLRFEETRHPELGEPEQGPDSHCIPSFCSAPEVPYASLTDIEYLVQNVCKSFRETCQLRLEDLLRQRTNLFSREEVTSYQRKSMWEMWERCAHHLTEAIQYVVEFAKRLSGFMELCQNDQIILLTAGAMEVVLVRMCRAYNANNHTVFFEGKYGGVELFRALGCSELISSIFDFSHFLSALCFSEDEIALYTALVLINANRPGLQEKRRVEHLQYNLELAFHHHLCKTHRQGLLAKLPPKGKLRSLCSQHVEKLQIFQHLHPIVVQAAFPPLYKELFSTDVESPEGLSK

This test has as its target Nuclear receptor ROR-gamma (Mus musculus) (UniProt P51450). Description: qHTS for inhibitors of ROR gamma transcriptional activity. Further: nearly all actives have a fitted effect of over 60% in size. The conditions noted are these: Drosophila S2 Gal4-RORgamma UAS-luciferase reporter, 20 h; series mostly up to 53.6 µM. In a few lines: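 Compounds are pin-transferred onto Drosophila Schneider cells expressing a copper-inducible Gal4–ROR gamma transactivation domain fusion. After 1 hr, copper sulfate is added to 700 uM final; luciferase is read 20 hr later.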
A general note: Quantitative high-throughput screening tests each substance at several concentrations.
`CCOC(=O)NNC(=O)c1ccc(Cl)cc1`: the Potency result was “inactive”.

As to `CC(C)Oc1ccc(CCc2nnc(SCC(=O)O)n2-c2ccccc2)cc1`, the Potency entry is “inactive”.

Turning to `O=C(CCc1ccccc1)NCc1cccnc1`, the Potency result is “inactive”.

As to `Cc1ccccc1N1CCN(C2CCCN(C(=O)c3cn4c(C)cccc4n3)C2)CC1` (configuration not stated), the Potency result was “inactive”.

For the compound `CCCCC[C@H]1CN(C2CCCCC2)C(=O)[C@@H]1CC(=O)NCc1ccc(OC)cc1`, the Potency result is “inactive”.

Take `CCn1c(=O)cc(OCC(=O)NCCCN2CCN(c3cccc(Cl)c3)CC2)c2ccccc21`: the Potency result was “inactive”.

In the case of `CCC(C)[C@H](NC(=O)N1CCn2c1nc1ccccc12)C(=O)NCc1ccc(OC)cc1` (some centres not stated), the Potency entry was “inactive”.

Turning to `Cc1cccc(NC(=O)/C(=C\c2ccco2)NC(=O)c2ccccc2)c1`, the Potency result is “inactive”.

In the case of `O=S1(=O)N=C(N(CCO)/N=C/c2ccccc2F)c2ccccc21`, the Potency entry is “inactive”.

As for `CC1CN/C(=C\C(=O)c2ccc(Br)cc2)C(=O)N1` (configuration not stated), the Potency was 12.6 µM (active).

For `COc1ccc(/C=C/C(=O)NC(=S)N2CCCC(C(N)=O)C2)cc1` (configuration not stated), the Potency result was “inactive”.

Take `O=C(CCc1nnc2ccc(NCc3ccccc3Cl)nn12)NCC1CCN(C2CCCC2)C1` (configuration not stated): the Potency entry is “inactive”.

For the compound `CC(C)(C)Nc1c(-c2cccs2)nc2ccccn12`, the Potency was 6.31 µM (active).

As for `COc1cc(/C=N/N2CCN(c3ccccc3)CC2)ccc1OC(C)=O`, the Potency entry is “inactive”.

`CC(=O)NCCc1ccc(S(=O)(=O)Nc2ccc(C)c(S(=O)(=O)N3CCOCC3)c2)cc1`: the Potency result is “inactive”.

Consider `O=c1ccc(-c2ccc(S(=O)(=O)Nc3ccccc3)o2)n[nH]1`, for which the Potency entry is “inactive”.

With `NC(=O)c1c(NC(=O)CSc2nc(N)cc(=O)[nH]2)sc2c1CCCC2`, the Potency result was “inactive”.

As to `O=C(Nc1cn(-c2ccccc2)nc1-c1ccccc1)c1ccccc1`, the Potency result was “inactive”.

For the compound `COc1cccc(-n2c(=S)[nH]c3c(oc4ccccc43)c2=O)c1`, the Potency is 7.08 µM (active).

On to `Cc1cc(-c2ccc(S(=O)(=O)N3CCN(c4cccc(C(F)(F)F)c4)CC3)s2)on1`, for which the Potency result was “inactive”.

For the compound `Nc1nnnn1/N=C/c1cccc(Br)c1`, the Potency result is “inactive”.

Take `CC(=O)Nc1ccc(S(=O)(=O)NC2Cc3ccccc3C2)cc1`: the Potency entry is “inactive”.

As to `O=C(CCCN1C(=O)/C(=C/c2ccccc2)SC1=S)Nc1ccc(O)cc1`, the Potency is 3.98 µM (active).

In the case of `O=C(Nc1ccc(-c2cscn2)cc1)C1CCCN(Cc2ccc(CO)o2)C1` (configuration not stated), the Potency entry is “inactive”.

For `CCOc1cc(C2C(C(=O)c3ccco3)=C(O)C(=O)N2Cc2ccccc2)ccc1O` (configuration not stated), the Potency entry is “inactive”.

For the compound `CC(C)Oc1ccc(C(CC(=O)N2CCOCC2)C(C)C)cc1` (configuration not stated), the Potency result is “inactive”.

For the compound `CCNC(=S)N1CCN(C(=O)c2ccco2)CC1`, the Potency entry was “inactive”.

As to `COc1cccc(NC(=O)c2ccccc2SC)c1`, the Potency result is “inactive”.

With `CCOC(=O)c1cccc(NC(=O)CN2C(=O)C3CC=CCC3C2=O)c1` (configuration not stated), the Potency result was “inactive”.

Regarding `CCOC(=O)c1c(S(=O)(=O)Nc2cccc(Cl)c2)c(C)n(C)c1C`, the Potency result was “inactive”.

For `COC(=O)/C=C\C(=O)Nc1cccc([N+](=O)[O-])c1`, the Potency was 3.16 µM (active).

As for `CCCc1nnc(SCC(=O)Nc2ccc(C(=O)OCC)cc2)o1`, the Potency entry was “inactive”.

Consider `CC(C)[C@@H](NC(=O)OC(C)(C)C)C(=O)NCC1CCC(C(=O)N[C@@H](Cc2ccccc2)C(=O)O)CC1` (some centres not stated), for which the Potency entry is “inactive”.

Turning to `CCOC(=O)C1=C(C)c2ccccc2OC1(C)C(=O)OCC` (configuration not stated), the Potency entry is “inactive”.

On to `CCCCCc1ccc(-c2cn(Cc3ccc4ccccc4c3)nn2)cc1`, for which the Potency result was “inactive”.

As for `COc1ccc(CNC(=O)/C(C#N)=C/c2cccc(OC)c2OC)cc1`, the Potency entry is “inactive”.

Regarding `COc1ccc2c(-c3ccccc3)cc(SCC(=O)N(C)C3CCS(=O)(=O)C3)nc2c1` (configuration not stated), the Potency was 10 µM (active).

As to `CCCCC(=O)NCc1ccc(F)cc1`, the Potency entry was “inactive”.

`Cc1nn(CC(=O)NCCc2ccccc2)c(=O)c2cc3occc3n12`: the Potency result is “inactive”.

For the compound `C=CCN1C(=O)C(Cc2cccc(Cl)c2)S/C1=N/N=C/c1ccco1` (configuration not stated), the Potency entry was “inactive”.

As to `Cc1cccc(N=C2NC(=O)/C(=C/c3cn(C)c4ccccc34)S2)c1`, the Potency was 12.6 µM (active).

Turning to `O=C(CNC(=O)OCc1ccccc1)NC1CCCCNC1=O` (configuration not stated), the Potency result was “inactive”.

In the case of `COc1ccc(CCN2CC(C(=O)NCCN3CCNC3=O)CCC2=O)cc1` (configuration not stated), the Potency result is “inactive”.

For `CC(C(=O)N1CCN(c2ccccc2F)CC1)c1ccc([N+](=O)[O-])cc1` (configuration not stated), the Potency entry is “inactive”.

On to `CS(=O)(=O)Nc1cccc(C2=NN(C(=O)c3cccc(F)c3)C(c3cccs3)C2)c1` (configuration not stated), for which the Potency result is “inactive”.

As for `COc1cccc(NC(=O)c2ccc(S(=O)(=O)N(C)C)cc2)c1`, the Potency entry is “inactive”.

As for `COc1ccccc1NC(=O)/C=C/C(=O)O`, the Potency result is “inactive”.

As for `COc1ccc(CCn2c(=N)c(C(=O)NCC3CCCO3)cc3c(=O)n4cccc(C)c4nc32)cc1OC` (configuration not stated), the Potency result was “inactive”.

For the compound `COC(=O)C1=C(C)OC(N)=C(C#N)C1c1cc(OC)ccc1OC` (configuration not stated), the Potency result was “inactive”.

`C=CCOc1cccc(C2NC(=O)c3ccccc3O2)c1` (configuration not stated): the Potency entry is “inactive”.

As for `Cc1ccc(-c2nnc(SCC(=O)N/N=C/c3cccs3)n2-c2ccc(C)cc2)cc1`, the Potency was 17.8 µM (active).

With `CN(C(=O)CN1C(=O)/C(=C/c2ccc(Cl)cc2)SC1=S)C1CCS(=O)(=O)C1` (configuration not stated), the Potency result is “inactive”.

As for `CC(C)CN(CC(C)C)C(=O)CN1c2cccc3cccc(c23)S1(=O)=O`, the Potency entry is “inactive”.

On to `N#C/C(C(=S)Nc1ccccc1)=C1/NN=C(N2CCOCC2)N1c1ccccc1`, for which the Potency was 1.26 µM (active).

With `O=C(Nc1ccc(C(=O)O)c(O)c1)c1ccccc1`, the Potency result was “inactive”.

On to `O=C(CS(=O)(=O)Cc1ccccc1)NCC1CCCO1` (configuration not stated), for which the Potency result was “inactive”.

With `NS(=O)(=O)c1cccc(NC(=O)CSc2nc3ccccc3n2-c2ccccc2)c1`, the Potency result was “inactive”.

Take `COCCCN1C(=O)c2ccc(C(=O)OCC(=O)NCc3ccccc3OC)cc2C1=O`: the Potency entry was “inactive”.

`Cc1c(Cl)cccc1NC(=O)CSc1ccc(-c2cccnc2)nn1`: the Potency result is “inactive”.

Turning to `Cc1cccc(C(=O)N2CCCC(Nc3ccc(C(C)C)cc3)C2)n1` (configuration not stated), the Potency result was “inactive”.

On to `Cc1ccc(C(=O)NCC(=O)OCc2nnc(-c3ccccc3)o2)cc1`, for which the Potency entry was “inactive”.

For `N#C/C(=C/c1ccc(-c2ccccc2[N+](=O)[O-])o1)C(=O)NCCN1CCCCC1`, the Potency entry was “inactive”.

As to `C=CCNC(=S)NNC(=O)c1cc(Cl)ccc1OC`, the Potency entry is “inactive”.

Regarding `COc1ccc(C(=O)Nc2cccnc2)cc1C(=O)Nc1cccnc1`, the Potency result is “inactive”.

For `O=C(NC1CCCC1)C(c1ccc(Cl)cc1)N(C(=O)c1csnn1)C1CC1` (configuration not stated), the Potency result is “inactive”.

As for `O=C(CCC(=O)Nc1ccccc1)N/N=C/c1ccccc1F`, the Potency entry was “inactive”.

In the case of `CC(=O)Nc1ccc(S(=O)(=O)N(C)CC(=O)NCCC2=CCCCC2)cc1`, the Potency result is “inactive”.

As for `COc1cc(NC(=S)NCc2ccc(S(N)(=O)=O)cc2)cc(OC)c1`, the Potency result was “inactive”.

As for `CCOC(=O)c1c(NC(=O)/C=C/c2ccco2)sc(C)c1C`, the Potency result was “inactive”.

Regarding `COc1cccc(C(=O)Nc2nnc(S(=O)(=O)N(C)c3ccccc3)s2)c1`, the Potency entry was “inactive”.

On to `CSCCC(Nc1nc2ccccc2s1)C(=O)O` (configuration not stated), for which the Potency result was “inactive”.

On to `COc1ccccc1NC(=O)c1ccc(C)s1`, for which the Potency result was “inactive”.

On to `COc1ccc(/C=N/NC(=O)c2cccc(C(F)(F)F)c2)cc1`, for which the Potency is 12.6 µM (active).

`CCCn1nc(NS(=O)(=O)c2ccc(F)cc2)c2cc3ccccc3nc21`: the Potency entry was “inactive”.

Take `CCOc1cc(NC(=S)NCCCN(C)C)c(OCC)cc1NC(=O)C1CC1`: the Potency entry is “inactive”.

As to `COC(=O)C1CCCCN1C(=O)c1ccc(OC2CCN(C(C)=O)CC2)c(OC)c1` (configuration not stated), the Potency entry is “inactive”.

Turning to `Nc1nnnn1CC(=O)N/N=C/c1ccc(-c2cccc(Cl)c2)o1`, the Potency entry is “inactive”.

Take `CC(C)c1ccc(NC2CCCN(C(=O)c3ccncc3)C2)cc1` (configuration not stated): the Potency was 2.51 µM (active).

In the case of `O=C(N/N=C/c1cc([N+](=O)[O-])ccc1O)/C(=C\c1cccs1)NC(=O)c1ccccc1`, the Potency is 11.2 µM (active).

In the case of `Cc1cccc(C(=O)c2cccc(C)c2)c1`, the Potency entry was “inactive”.

For the compound `CCSc1nc(O)c(C(c2cccc(OC)c2)c2c(O)nc(SCC)[nH]c2=O)c(=O)[nH]1`, the Potency result is “inactive”.

For the compound `COCCn1cnc2c1c(=O)n(Cc1ccc(Br)cc1)c(=O)n2Cc1ccccc1`, the Potency entry is “inactive”.

Take `COC(=O)c1ccc(NC(=S)Nc2cccc(C)n2)cc1`: the Potency was 2 µM (active).

In the case of `COc1ccc(-c2[nH]ncc2/C=N/NC(=O)c2cc(Br)ccc2O)c(OC)c1`, the Potency was 2.24 µM (active).

For `CCn1c(=S)sc2c(=O)n(CC(=O)Nc3cccc(Br)c3)c(C)nc21`, the Potency entry is “inactive”.

In the case of `COc1ccc(/C=C2\SC(=O)N(CCC(=O)NC3CCS(=O)(=O)C3)C2=O)cc1` (configuration not stated), the Potency result was “inactive”.

With `O=S(=O)(c1ccc(Br)cc1)N1CCC(c2nc3ccccc3[nH]2)CC1`, the Potency result is “inactive”.

Turning to `COC(=O)c1c(C)[nH]c(C(=O)/C=C/c2ccc(Cl)cc2)c1C`, the Potency was 0.282 µM (active).

For `Cc1onc(-c2ccccc2)c1C(=O)N1CCOCC1`, the Potency entry is “inactive”.

For `CN(c1ccc(OCC(=O)O)cc1)S(=O)(=O)c1ccc2ccccc2c1`, the Potency result is “inactive”.

Regarding `CC(C)c1ccc(/C=C/C(=O)NNC(=O)c2cccnc2)cc1`, the Potency entry was “inactive”.

Take `CC(C)(C)c1ccc(C(CC(=O)O)NS(=O)(=O)Cc2ccccc2)cc1` (configuration not stated): the Potency entry was “inactive”.

For the compound `COc1cc2ccccc2cc1C(=O)Nc1ccccc1C`, the Potency entry was “inactive”.

Take `Cc1cc2c(=O)n(CC(=O)NCC(=O)Nc3ccc(C(C)C)cc3)cnc2s1`: the Potency entry is “inactive”.

Turning to `N#Cc1ccccc1NC(=O)COc1c(Br)cc(Br)c2cccnc12`, the Potency is 12.6 µM (active).

As for `O=C(O)c1[nH]c2ccccc2c1C(c1cccc(O)c1)c1c(C(=O)O)[nH]c2ccccc12`, the Potency result is “inactive”.

With `O=C(C[n+]1cc(Br)cc2ccccc21)c1ccc(F)cc1`, the Potency result is “inactive”.

As to `Clc1ccc(C(Cn2ccnc2)OCc2ccsc2Cl)c(Cl)c1` (configuration not stated), the Potency is 12.6 µM (active).

Regarding `COc1ccc(-n2ncc3c(SCC(=O)NNC(C)=O)ncnc32)cc1`, the Potency entry was “inactive”.

As for `O=C(Nn1cnc2ccccc2c1=O)c1ccccc1`, the Potency result is “inactive”.

As to `CC(C)(C)C1CCC(C(=O)NCC(c2cccs2)N2CCOCC2)CC1` (configuration not stated), the Potency entry is “inactive”.

On to `CCOc1ccccc1NC(=O)NC1CCCCCCC1`, for which the Potency entry is “inactive”.

Take `CCCCC1S/C(=N/N=C/c2cccs2)NC1=O` (configuration not stated): the Potency is 0.112 µM (active).

As to `COc1ccc(S(=O)(=O)N2CCOCC2)cc1C(=O)Nc1nc2ccccc2s1`, the Potency result was “inactive”.

On to `CCOc1ccc(N(CC(=O)NCCc2ccc(F)cc2)S(=O)(=O)c2ccccc2)cc1`, for which the Potency result was “inactive”.

As to `O=C(CN1C(=O)CSC1=O)N1CCCC(Nc2ccc(F)cc2)C1` (configuration not stated), the Potency result is “inactive”.

`COc1ccc2nc(C)cc(Nc3cccc(C(=O)O)c3)c2c1`: the Potency entry was “inactive”.

The record behind these values is PubChem BioAssay AID2551 (National Center for Advancing Translational Sciences (NCATS), 2010).
